High-throughput results deposited in PubChem by National Center for Advancing Translational Sciences (NCATS).
Sampled rows, rich in hits. Any-hit rate of the full collection: about 4.6%.
TRHR enhancer – allosterically enhances the human TRH receptor | enhancement, % at 2 µM | TRHR cells, fluo-8 calcium fluorescence, EC20 TRH enhancement | actives 0.66% (n = 360,000); in the data active = enhancement above about 30%
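Enhancer read-out: after compound pinning and an initial kinetic agonist-mode read, an EC20 of TRH (10 nM final) was injected and fluo-8 calcium signal (Ex 480/Em 530) followed at 1 s/cycle for 100 cycles in TRHR-expressing cells.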
D1 PAM – human D1 dopamine receptor positive modulation; P21728; HEK293 TREx D1 cells, calcium flux, dopamine EC20 potentiation; potentiation, % at 10 µM; actives 0.036% (n = 360,000); AID 504651; in the data active = potentiation above about 30%
Target sequence (P21728 whole entry, looked up): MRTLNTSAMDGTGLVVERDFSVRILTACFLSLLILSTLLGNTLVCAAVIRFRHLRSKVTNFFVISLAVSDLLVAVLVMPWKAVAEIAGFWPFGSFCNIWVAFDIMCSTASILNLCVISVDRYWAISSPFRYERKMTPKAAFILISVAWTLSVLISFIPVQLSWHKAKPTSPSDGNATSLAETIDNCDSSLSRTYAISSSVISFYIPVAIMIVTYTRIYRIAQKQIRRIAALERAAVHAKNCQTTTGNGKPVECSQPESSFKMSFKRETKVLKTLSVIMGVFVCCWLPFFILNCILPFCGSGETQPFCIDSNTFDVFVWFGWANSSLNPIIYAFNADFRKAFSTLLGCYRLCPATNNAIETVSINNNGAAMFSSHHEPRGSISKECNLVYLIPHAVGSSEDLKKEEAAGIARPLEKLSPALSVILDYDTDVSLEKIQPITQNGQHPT
TRHR agonist – TRH receptor (human) agonism | TRHR cells, calcium flux fluo-8, FDSS agonist mode | actives 0.18% (n = 360,000) | P34981 | activation, % at 2 µM | AID 493084
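Read-out: compound-evoked intracellular calcium rise in TRHR cells, fluo-8 dye, kinetic FDSS fluorescence at 1 s/cycle following a 10-cycle baseline. Cells cultured overnight before dye loading (30 min–1.5 h, RT).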
D1 antag – blocks dopamine activation of the human D1 receptor. P21728. actives 3.2% (n = 360,000). activity change, negative = inhibition, % at 10 µM. HEK293 TREx D1 cells, calcium flux, dopamine EC80; active compounds read low; in the data active = activity change below about -30%
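HEK293 T-REx cells expressing inducible, force-coupled D1 receptor; no-wash Ca dye, 30–90 min RT. Cmpd → 180 s read at 1 Hz → EC80 DA → 180 s read.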
D1 ag – activates the human D1 dopamine receptor | P21728 | HEK293 T-REx D1 cells, calcium flux, agonist mode | activation, % at 2 µM | actives 1% (n = 360,000) | AID 504660
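Inducible HEK293 T-REx D1 cells, force-coupled to calcium signalling, were plated at 4000 cells/well with tetracycline and held overnight at 30 C. After no-wash calcium dye loading, compound-evoked calcium rise over 180 s flagged agonists.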
Hits are given with their value; ! = not active in a repeat. Cut-off read from the data, not from the text of the source, unless noted: active = activation above about 30%; inactive = the rest.

What do the screens show for `Cc1ccccc1C(=O)Nc1nnc(-c2ccc(F)cc2)o1`?
TRHR enhancer: inactive; D1 PAM: inactive; TRHR agonist: inactive; D1 antag: -37.0; D1 ag: inactive

How did Cc1ccc(NC(=O)c2sc3nc(-c4ccncc4)ccc3c2N)cc1 do in these assays?
TRHR enhancer: inactive; D1 PAM: inactive; TRHR agonist: inactive; D1 antag: inactive; D1 ag: 165

Results for COCCNC(=O)Cn1cc(/C=C(\C#N)C(=O)NC2CCCC2)c2ccccc21 ?
TRHR enhancer: inactive; D1 PAM: 33; TRHR agonist: inactive; D1 antag: inactive; D1 ag: inactive

Results for CCc1ccccc1Oc1ccc(S(=O)(=O)N2CCN(C)CC2)cn1 ?
TRHR enhancer: 40; D1 PAM: inactive; TRHR agonist: inactive; D1 antag: inactive; D1 ag: inactive

How did Cc1ccc(S(=O)(=O)c2nnn3c2nc(NC(C)C)c2sccc23)cc1 do in these assays?
TRHR enhancer: inactive; D1 PAM: inactive; TRHR agonist: inactive; D1 antag: -30.4; D1 ag: inactive

What do the screens show for `COc1cc(-c2nc3ccc(Cl)cn3c2Nc2ccc3c(c2)OCO3)ccc1O`?
TRHR enhancer: inactive; D1 PAM: inactive; TRHR agonist: inactive; D1 antag: inactive; D1 ag: inactive

Results for COc1cc(NS(=O)(=O)c2ccc(NC(=S)NC(=O)C3CCCC3)cc2)nc(OC)n1 ?
TRHR enhancer: inactive; D1 PAM: inactive; TRHR agonist: inactive; D1 antag: -35; D1 ag: inactive

Results for COC(=O)c1cc(-c2ccccc2)c2c(=O)n(C)c(=O)n(C)c2n1 ?
TRHR enhancer: inactive; D1 PAM: inactive; TRHR agonist: inactive; D1 antag: inactive; D1 ag: inactive

How did Cc1cccc2sc(N(CCCN(C)C)C(=O)c3ccc(Cl)s3)nc12 do in these assays?
TRHR enhancer: inactive; D1 PAM: inactive; TRHR agonist: inactive; D1 antag: inactive; D1 ag: 36.7!

Results for O=C(COc1ccc(Br)cc1CNCCc1ccccc1)NCc1ccccc1 ?
TRHR enhancer: inactive; D1 PAM: inactive; TRHR agonist: inactive; D1 ag: inactive

How did CCOc1ccc(CNC(=O)Cn2ccc3cc(S(=O)(=O)N4CCCCC4)ccc32)cc1 do in these assays?
TRHR enhancer: inactive; D1 PAM: inactive; TRHR agonist: inactive; D1 antag: -35; D1 ag: inactive

What do the screens show for `CCC(C)(C)NC(=O)C1CCN(S(=O)(=O)c2c(C)noc2/C=C/c2ccc(C)cc2)CC1`?
TRHR enhancer: inactive; D1 PAM: inactive; TRHR agonist: inactive; D1 antag: inactive; D1 ag: inactive

Results for CCOc1cc(CNCCc2ccccc2)ccc1OCC(=O)NC(C)(C)C ?
TRHR enhancer: inactive; D1 PAM: inactive; TRHR agonist: inactive; D1 antag: inactive; D1 ag: 122

What do the screens show for `CCCc1nnc(SCC(=O)Nc2ccc(NC(C)=O)cc2)n1-n1cccc1`?
TRHR enhancer: inactive; D1 PAM: inactive; TRHR agonist: inactive; D1 antag: inactive; D1 ag: inactive

Results for O=C(c1ccc2c(c1)CCN2S(=O)(=O)c1ccccc1)N1CCN(c2ccccc2)CC1 ?
TRHR enhancer: 33.2; D1 PAM: inactive; TRHR agonist: inactive; D1 antag: inactive; D1 ag: inactive

Results for CCCCn1c(C)cc2c(c1=O)C1O[C@](c3ccsc3)(Cc3cc(OC)c(OC)cc31)O2 ?
TRHR enhancer: inactive; D1 PAM: inactive; TRHR agonist: inactive; D1 antag: inactive; D1 ag: inactive

Results for COc1ccc(CCNC(=S)NC2CCN(Cc3ccccc3)CC2)cc1 ?
TRHR enhancer: inactive; D1 PAM: inactive; TRHR agonist: inactive; D1 antag: inactive; D1 ag: 41.7

What do the screens show for `CSc1ncc(C(=O)Nc2cccc(C)c2C)c(C)n1`?
TRHR enhancer: inactive; D1 PAM: inactive; TRHR agonist: inactive; D1 antag: -47; D1 ag: inactive

What do the screens show for `CCSc1nnc(NC(=O)c2c(-c3ccccc3Cl)noc2C)s1`?
TRHR enhancer: inactive; D1 PAM: inactive; TRHR agonist: inactive; D1 antag: inactive; D1 ag: inactive

How did CCOC(=O)c1ccccc1NC(=O)Cn1c2ncccc2c(=O)n1-c1ccccc1 do in these assays?
TRHR enhancer: inactive; D1 PAM: inactive; TRHR agonist: inactive; D1 antag: inactive; D1 ag: inactive

What do the screens show for `CCOc1ccc(NC(=O)C(Cc2ccccc2)NS(=O)(=O)c2ccc3c(c2)oc(=O)n3C)cc1` (stereo unspecified)?
TRHR enhancer: inactive; D1 PAM: inactive; TRHR agonist: inactive; D1 antag: inactive; D1 ag: inactive

How did CCCn1cc(S(=O)(=O)c2cccc(Cl)c2)c(=O)c2cc(F)c(N3CCOCC3)cc21 do in these assays?
TRHR enhancer: inactive; D1 PAM: inactive; TRHR agonist: inactive; D1 antag: inactive; D1 ag: inactive

What do the screens show for `c1ccc(Sc2ncnc3c2oc2ccccc23)cc1`?
TRHR enhancer: inactive; D1 PAM: inactive; TRHR agonist: inactive; D1 antag: -35; D1 ag: inactive

How did Cc1nc(-c2cc(C#N)c(Sc3cccc(C(F)(F)F)c3)nc2C)cs1 do in these assays?
TRHR enhancer: inactive; D1 PAM: inactive; TRHR agonist: inactive; D1 antag: -55.2; D1 ag: 30.2

How did COc1c(O)ccc(/C=C(\C#N)c2nc3ccccc3[nH]2)c1[N+](=O)[O-] do in these assays?
TRHR enhancer: inactive; D1 PAM: inactive; TRHR agonist: inactive; D1 antag: inactive; D1 ag: inactive

How did CN(C)CCCN(C(=O)c1ccc(C(=O)c2ccccc2)cc1)c1nc2c(F)cccc2s1 do in these assays?
TRHR enhancer: inactive; D1 PAM: inactive; TRHR agonist: inactive; D1 antag: inactive; D1 ag: inactive

Results for COc1ccc(CNCc2cc(Cl)ccc2O)cc1 ?
TRHR enhancer: inactive; D1 PAM: inactive; TRHR agonist: inactive; D1 antag: inactive; D1 ag: 38

How did CCCN(CCC)C(=O)CN1C(=O)CSc2ccc(S(=O)(=O)N3CCC(C)CC3)cc21 do in these assays?
TRHR enhancer: inactive; D1 PAM: inactive; TRHR agonist: inactive; D1 antag: -90.7; D1 ag: inactive

Results for NC(=O)C1CCN(C(=O)c2ccc3c(c2)N(Cc2cccc(Cl)c2)C(=O)c2ccccc2S3=O)CC1 (stereo unspecified) ?
TRHR enhancer: inactive; D1 PAM: inactive; TRHR agonist: inactive; D1 antag: inactive; D1 ag: inactive

How did CCCCOC(=O)c1ccc(NC(=O)c2cc3c(=O)n4cccc(C)c4nc3n2C)cc1 do in these assays?
TRHR enhancer: inactive; D1 PAM: inactive; TRHR agonist: inactive; D1 antag: inactive; D1 ag: inactive
